# Experimental data: the supplement of paper PMC6411743
# ± gives the standard deviation of the averaged measurements. About 5,400 targets were measured; listed, in parts, are those with the largest changes and a random draw of the rest.
# Compound: Nc1nc2c(ncn2[C@@H]2O[C@H](COP(=O)(O)OP(=O)(O)OP(=O)(O)O)[C@@H](O)[C@H]2O)c(=O)[nH]1 [guanosine triphosphate]
# Assay: NP40-soluble protein abundance relative to vehicle (solubility fold change) (ratio); higher = more soluble protein in presence of GTP
# Procedure: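 Solubility proteome profiling in Jurkat crude lysate. Lysate was treated with Mg-GTP (0.1-10 mM) for 10 min at room temperature and 3 min at 37 °C, then solubilised with 0.8% NP40 and benzonase, followed by ultracentrifugation. Proteins were quantified by TMT10 LC-MS/MS; the value is the NP40-soluble abundance relative to the NP40-processed vehicle, from 3 independent experiments.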
# UniProt P19256, sequence (P19256 whole entry, one chain of several): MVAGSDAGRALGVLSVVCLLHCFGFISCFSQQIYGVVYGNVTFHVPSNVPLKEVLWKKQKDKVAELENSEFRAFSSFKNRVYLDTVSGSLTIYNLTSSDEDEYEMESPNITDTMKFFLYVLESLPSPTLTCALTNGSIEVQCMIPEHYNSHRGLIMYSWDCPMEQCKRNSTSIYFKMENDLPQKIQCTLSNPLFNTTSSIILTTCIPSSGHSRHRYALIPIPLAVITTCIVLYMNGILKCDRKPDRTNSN
# UniProt Q8IXT5, sequence (Q8IXT5 whole entry, one chain of several): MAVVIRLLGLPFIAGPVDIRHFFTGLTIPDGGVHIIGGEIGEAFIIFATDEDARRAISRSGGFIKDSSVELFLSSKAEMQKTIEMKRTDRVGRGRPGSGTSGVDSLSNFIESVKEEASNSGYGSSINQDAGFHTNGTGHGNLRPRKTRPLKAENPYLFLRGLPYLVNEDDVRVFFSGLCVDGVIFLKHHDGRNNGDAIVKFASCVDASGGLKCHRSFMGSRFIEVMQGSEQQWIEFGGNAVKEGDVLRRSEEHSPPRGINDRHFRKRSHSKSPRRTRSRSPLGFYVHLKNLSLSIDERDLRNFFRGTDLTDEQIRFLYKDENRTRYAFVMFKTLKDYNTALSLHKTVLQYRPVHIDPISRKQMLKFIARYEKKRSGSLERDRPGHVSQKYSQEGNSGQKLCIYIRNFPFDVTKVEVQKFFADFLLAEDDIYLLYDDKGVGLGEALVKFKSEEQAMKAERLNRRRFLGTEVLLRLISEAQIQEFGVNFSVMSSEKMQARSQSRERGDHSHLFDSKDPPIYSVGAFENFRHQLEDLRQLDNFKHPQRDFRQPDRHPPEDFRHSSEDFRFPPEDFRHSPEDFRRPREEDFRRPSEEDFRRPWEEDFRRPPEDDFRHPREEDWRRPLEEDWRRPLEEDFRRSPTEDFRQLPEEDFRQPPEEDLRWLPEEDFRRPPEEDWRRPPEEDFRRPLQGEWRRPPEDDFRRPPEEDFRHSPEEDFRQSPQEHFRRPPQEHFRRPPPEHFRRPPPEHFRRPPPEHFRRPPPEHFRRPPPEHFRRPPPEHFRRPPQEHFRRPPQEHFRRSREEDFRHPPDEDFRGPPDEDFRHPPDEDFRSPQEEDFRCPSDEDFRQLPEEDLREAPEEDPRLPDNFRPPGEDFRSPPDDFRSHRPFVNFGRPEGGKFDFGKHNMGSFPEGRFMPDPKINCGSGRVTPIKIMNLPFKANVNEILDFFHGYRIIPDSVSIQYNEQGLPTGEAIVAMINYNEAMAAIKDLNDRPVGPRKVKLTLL
# UniProt A5PLN9, sequence (A5PLN9 whole entry): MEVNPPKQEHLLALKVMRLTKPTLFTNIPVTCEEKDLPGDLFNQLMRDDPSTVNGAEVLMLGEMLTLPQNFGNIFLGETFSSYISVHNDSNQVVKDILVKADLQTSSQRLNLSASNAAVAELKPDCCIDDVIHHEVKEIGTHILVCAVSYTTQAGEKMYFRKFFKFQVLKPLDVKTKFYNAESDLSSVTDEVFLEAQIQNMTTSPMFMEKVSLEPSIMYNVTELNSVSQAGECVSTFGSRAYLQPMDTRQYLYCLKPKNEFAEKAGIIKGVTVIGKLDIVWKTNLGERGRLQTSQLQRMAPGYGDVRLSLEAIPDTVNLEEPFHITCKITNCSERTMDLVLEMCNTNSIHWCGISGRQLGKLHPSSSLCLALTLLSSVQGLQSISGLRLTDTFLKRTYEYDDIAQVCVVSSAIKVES
# UniProt Q8NEW0, sequence (Q8NEW0 whole entry, one chain of several): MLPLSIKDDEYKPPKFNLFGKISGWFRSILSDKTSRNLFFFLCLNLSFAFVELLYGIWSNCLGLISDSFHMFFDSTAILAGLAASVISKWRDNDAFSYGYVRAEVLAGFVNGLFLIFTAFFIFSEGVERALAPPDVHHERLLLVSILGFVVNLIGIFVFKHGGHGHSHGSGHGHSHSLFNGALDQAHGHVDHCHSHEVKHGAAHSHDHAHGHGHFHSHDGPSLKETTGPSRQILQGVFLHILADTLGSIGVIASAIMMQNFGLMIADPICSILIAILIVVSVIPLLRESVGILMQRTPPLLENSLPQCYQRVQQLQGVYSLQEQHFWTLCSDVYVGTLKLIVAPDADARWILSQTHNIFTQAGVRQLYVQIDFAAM
# UniProt O60268, sequence (O60268 whole entry, one chain of several): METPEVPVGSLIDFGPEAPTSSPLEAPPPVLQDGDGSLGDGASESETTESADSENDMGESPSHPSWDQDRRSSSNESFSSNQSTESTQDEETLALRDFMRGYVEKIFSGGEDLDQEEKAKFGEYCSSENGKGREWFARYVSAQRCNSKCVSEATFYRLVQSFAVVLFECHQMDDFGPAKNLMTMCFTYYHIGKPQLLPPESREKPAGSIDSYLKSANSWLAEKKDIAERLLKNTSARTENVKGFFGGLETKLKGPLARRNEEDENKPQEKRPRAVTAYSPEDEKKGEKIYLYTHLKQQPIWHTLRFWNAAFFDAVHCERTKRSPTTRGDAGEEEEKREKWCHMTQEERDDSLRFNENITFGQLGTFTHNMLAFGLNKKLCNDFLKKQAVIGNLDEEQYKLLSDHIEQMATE
Target,NP40-soluble protein abundance (concentration: 0.1mM),NP40-soluble protein abundance (concentration: 0.5mM),NP40-soluble protein abundance (concentration: 1mM),NP40-soluble protein abundance (concentration: 2mM),NP40-soluble protein abundance (concentration: 4mM),NP40-soluble protein abundance (concentration: 6mM),NP40-soluble protein abundance (concentration: 8mM),NP40-soluble protein abundance (concentration: 10mM)
B1AMW1|P19256|P19256-2|P19256-3 (UniProt P19256),0.879 ± 0.05,0.937 ± 0.095,0.973 ± 0.11,0.915 ± 0.064,0.979 ± 0.038,1.03 ± 0.088,0.952 ± 0.036,0.958 ± 0.047
H3BMU3|O60268|O60268-3 (UniProt O60268),0.928 ± 0.032,0.988 ± 0.17,1.01 ± 0.18,0.95 ± 0.15,0.961 ± 0.14,0.918 ± 0.2,0.919 ± 0.067,0.998 ± 0.096
B9ZVT1|Q8IXT5 (UniProt Q8IXT5),1.02 ± 0.081,1.13 ± 0.19,1.21 ± 0.078,1.28 ± 0.25,1.29 ± 0.29,1.3 ± 0.32,1.45 ± 0.47,1.48 ± 0.39
UniProt A5PLN9|A5PLN9-2|A5PLN9-4|A5PLN9-5,1.02 ± 0.078,1.04 ± 0.052,0.99 ± 0.041,0.954 ± 0.05,0.969 ± 0.073,0.951 ± 0.041,0.965 ± 0.014,0.904 ± 0.014
H0Y362|Q8NEW0 (UniProt Q8NEW0),1.21 ± 0.043,1.14 ± 0.018,1.14 ± 0.026,1.13 ± 0.1,1.05 ± 0.062,1.05 ± 0.11,1.04 ± 0.055,0.959 ± 0.013
